# From PubChem BioAssay
# The list is not random: actives were taken first. Their share in the collection is about 3.5%.
# NS1 inh: blocks influenza NS1 protein function | hit rate 0.4% among 270,000 | AID 2326 | Potency, µM (titrated, usually from 46.1 µM), for the others: at the top dose activity, positive = more growth; calls by dose curve; further: potency means the concentration at half of the fitted maximal effect; actives are rising curves; nearly all actives have a fitted effect of over 50% in size
#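 Growth recovery, yeast-based: influenza A NS1 expressed in S. cerevisiae causes slow growth, and suppressors are detected by OD600. The parent strain without NS1 is used as positive control.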
# TbPYK inhibitor: T. brucei pyruvate kinase inhibition; TbPYK enzyme, Kinase-Glo Plus ATP luminescence, 45 min; Potency, µM (doses to about 76.8 µM), for the others: at the top dose activity, negative = inhibition, actives largely listed as inhibitors; hit rate 0.12% among 410,000; further: potency means the concentration at half of the fitted maximal effect; on the % scale 0 is the no-effect control and ±100 the full control effect; nearly all actives have a fitted effect of over 50% in size
#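 Assay buffer: 50 mM TEA pH 7.2, 100 mM KCl, 10 mM MgCl2, 0.05% BSA, 0.01% Tween-20. Pyruvate kinase from T. brucei plus substrate met compound, then ADP (130 uM final). Luminescence was read post 45 min RT.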
# RE007 growth inh: less growth of the S. pombe RE007 Vpr strain; Potency, µM (titrated, usually from 92.2 µM), inactives show at the top dose activity change, negative = less growth, most hits filed as inhibitors; AID 651644; S. pombe RE007 Vpr strain, BacTiter-Glo ATP luminescence, 24 h; hit rate 0.21% among 360,000; active means well fitted falling curve with a large enough effect; inconclusive means small, poorly fitted or top-dose-only effect; inactive means no such curve, though single readings can be large or run the other way; further: potency means the concentration at half of the fitted maximal effect; on the % scale 0 is the no-effect control and ±100 the full control effect; nearly all actives have a fitted effect of over 50% in size
#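 Fission yeast strain RE007, carrying one chromosomally integrated HIV-1 vpr copy, was seeded at OD 0.01 in PMG+AL medium with 23 nL pinned compound. After 24 h at 30 °C and 99% humidity, viability was read by BacTiter-Glo luminescence.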
# FBPA Giardia inh: inhibitors of Giardia lamblia fructose-1,6-bisphosphate aldolase; A8B2U2; purified Giardia FBPA; Potency, µM (highest dose often 59.6 µM), for inactives: top-dose activity, negative = inhibition, most hits filed as inhibitors; hit rate 0.71% among 290,000; further: potency means the concentration at half of the fitted maximal effect; on the % scale 0 is the no-effect control and ±100 the full control effect; nearly all actives have a fitted effect of over 55% in size
# Target sequence (A8B2U2 whole entry, looked up): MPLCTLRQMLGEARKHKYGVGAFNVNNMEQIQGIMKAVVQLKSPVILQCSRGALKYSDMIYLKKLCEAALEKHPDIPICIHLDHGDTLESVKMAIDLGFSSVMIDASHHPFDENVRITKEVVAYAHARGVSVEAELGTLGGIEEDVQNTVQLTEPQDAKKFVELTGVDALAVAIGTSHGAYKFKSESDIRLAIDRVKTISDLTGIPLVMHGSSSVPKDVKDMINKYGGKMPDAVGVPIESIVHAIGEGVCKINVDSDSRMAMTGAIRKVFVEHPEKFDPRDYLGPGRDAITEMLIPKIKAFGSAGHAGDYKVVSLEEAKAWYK
#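 Giardia FBPA (40 nM reagent) was preincubated 10 min at RT with compound (up to 57.5 uM final), then substrate plus GAPDH/TPI/NAD/arsenate coupling system with diaphorase/resazurin was added; resorufin fluorescence (525/598 nm) was read after 20 min.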
# Sm TGR inh: inhibitors of Schistosoma mansoni thioredoxin glutathione reductase | AID 485364 | hit rate 3% among 360,000 | Q962Y6 | Potency, µM (titrated, usually from 114 µM), without a hit: at the highest dose activity change, negative = inhibition, hits mostly inhibitors | purified TGR, DTNB reduction, TNB absorbance 405 nm; further: potency means the concentration at half of the fitted maximal effect; on the % scale 0 is the no-effect control and ±100 the full control effect; nearly all actives have a fitted effect of over 60% in size
#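 First, TGR (20 nM dispensed) and NADPH were mixed with compound. Second, a 15 min room-temperature incubation followed. Third, further NADPH and then DTNB were added to start the reaction. Finally, TNB absorbance was monitored kinetically.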
# LmPK inhibitor: LmPK (Leishmania mexicana) enzyme inhibition; Q27686; purified LmPK, Kinase-Glo ATP luminescence, 1 h; Potency, µM (highest dose often 57.5 µM), for inactives: at the top dose activity change, negative = inhibition, usual class: inhibitors; hit rate 0.37% among 290,000; AID 1721; further: potency means the concentration at half of the fitted maximal effect; on the % scale 0 is the no-effect control and ±100 the full control effect
#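 ATP generated from ADP (0.1 mM) and PEP (0.5 mM) by 0.1 nM LmPK over 1 h at room temperature (pH 7.2 imidazole buffer) was detected by coupled luciferase luminescence. Values were normalized to uninhibited and no-enzyme wells.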
# NS1 inh valid: influenza NS1 function inhibition validation | shares compounds with NS1 inh | influenza NS1 function cell assay, 15-point titration | activity change, negative = inhibition, % at 32.9 µM | 1,400 tested, under 10 active | AID 492980; calls by dose curve; further: 0% is about no effect
# The depositor's hits bear a star; ? = inconclusive; nt = not tested or not shown; [ ] = dose if it differs, or a comment. Unless noted, the call rests on the fitted dose curve; in most records, active means well fitted curve in the direction sought with a large enough effect; inconclusive means small, poorly fitted or top-dose-only effect, or another doubt; inactive means no such curve, though single readings can be large; an effect the other way counts as inactive or inconclusive.
SMILES,NS1 inh,TbPYK inhibitor,RE007 growth inh,FBPA Giardia inh,Sm TGR inh,LmPK inhibitor,NS1 inh valid
COc1cccc(NC(=O)c2cc(-c3ccc(OC)cc3OC)nc3ccccc23)c1,nt,-17.0%,-0.2%,nt,nt,nt,nt
CC1=Nc2nc(N3CCCCC3)c(C#N)c3c4c(nc(c23)N1)N(c1ccc(C(C)C)cc1)C(=O)C4,11.2µM*,-1.5%,-3.9%,-18.9%,-4.1%,-2.9%,11.9
O=S(=O)(c1ccccc1)c1cccc(S(=O)(=O)N2CCCCC2)c1,2µM*,-2.6%,55.0%,14.3%,-0.1%,-2.3%,-12.5
CCOc1cc(/C=C2\C(=O)N(Cc3ccc(C)cc3)C(C)=C2C(=O)OC)ccc1O,14.1µM*,-10.1%,5.4%,-26.3%,22.4µM*,-2.4%,-1.9
Cc1ccc(-n2c(SCC(=O)N3CCCc4ccccc43)nc3c([nH]c4ccccc43)c2=O)cc1,nt,1.6%,nt,nt,0.6%,nt,nt
COc1ccccc1NCC(=O)N/N=C/c1cccnc1,3.16µM*,-0.5%,6.5%,-17.5%,-2.2%,-3.3%,32.2
O=C(C1=C(O)C(=O)N(CCN2CCOCC2)C1c1cccs1)c1cc2ccccc2o1 (stereo not drawn),-3.7%,0.2%,-8.2%,nt,nt,nt,nt
Cn1c(SCC(=O)NNC(=S)Nc2ccccc2)nnc1-c1ccncc1,3.16µM*,nt,nt,-7.1%,1.5%,-1.5%,0.1
C[N+](C)(CCCCCC[N+](C)(C)C1c2ccccc2-c2ccccc21)C1c2ccccc2-c2ccccc21,nt,3.0%,nt,nt,nt,nt,nt
O=C(c1ccccc1F)N(Cc1ccc(F)cc1)C1CCS(=O)(=O)C1 (stereo not drawn),0.6%,-9.3%,-3.4%,12.4%,16.1%,0.1%,nt
Cc1cc2c(cc1NC(=O)c1ccccc1C)n(C)c(=O)c(=O)n2C,nt,-2.5%,nt,nt,-2.1%,nt,nt
CC[N+](C)(CC)CCOC(=O)C(O)(c1ccccc1)C1CCCCC1 (stereo not drawn),-2.4%,4.4%,-11.2%[18.4 µM],-6.8%,7.9%,3.1%,nt
COc1ccc2c(c1)OC(C)(C)C(c1ccccc1)C2c1ccc(OCCN2CCCC2)cc1 (stereo not drawn),nt,1.9%,nt,nt,nt,nt,nt
CNC(=O)c1cc2cc(OC)ccc2n1CCN(C)C,3.55µM*,-0.7%,0.6%,1.7%,-0.8%,4.3%,1.2
CCOC(=O)c1c(S(=O)(=O)N2CCCC(C(=O)NCc3ccccc3OC)C2)c(C)n(C)c1C (stereo not drawn),nt,0.0%,nt,nt,2.5%,nt,nt
COc1ccc(CCNC(=O)Cn2ccc3cc(S(=O)(=O)N4CCCC4)ccc32)cc1OC,2.51µM*,3.7%,5.7%,2.4%,-23.7%,4.4%,-5.1
O=C(CSc1ccc(F)cc1)Nc1ccc2c(c1)C(=O)NC2=O,1.58µM*,-3.1%,-20.8%,3.1%,-9.9%,3.8%,-9.4
COc1ccc(OC)c(-c2cc(C(=O)N/N=C(\C)c3cccnc3)c3ccccc3n2)c1,-3.4%,10.3%,-7.9%,-7.7%,-15.7%,6.6%,nt
O=C(NNc1nc(-c2ccccc2)c2cc(Br)ccc2n1)c1ccc(S(=O)(=O)N2CCOCC2)cc1,11.2µM*,-12.2%,4.6%,11.1%,-4.0%,0.7%,34.3
O=C(CC1C(=O)NCCN1C(=O)Nc1ccc(F)cc1)Nc1ccc(F)cc1 (stereo not drawn),2.0%,-5.7%,-1.5%,-8.9%,-0.8%,0.7%,nt
CC(C)(C)C(=O)OCOP(=O)(OCOC(=O)C(C)(C)C)C(C)(Oc1ccc(O)cc1)P(=O)(OCOC(=O)C(C)(C)C)OCOC(=O)C(C)(C)C,nt,nt,nt,-7.8%,nt,nt,nt
CCN(CC)C(=O)CSc1nnc(-c2ccccc2)n1N,6.31µM*,0.0%,11.2%,12.9%,-34.6%,-5.4%,9.6
COc1ccc(C2CC(=O)c3c([nH]c(C(=O)OC4CCCCCC4)c3C)C2)cc1 (stereo not drawn),nt,1.6%,nt,nt,4.3%,nt,nt
